# In publication PMC4552634, “A New Set of Chemical Starting Points with Plasmodium falciparum Transmission-Blocking Potential for Antimalarial Drug Discovery” (PLoS ONE, 2015):
# The campaign covered roughly 13,000 compounds. About 3,200 (25%) showed an effect of 50% or more. This is one part of the list.
# System: P. falciparum stage V gametocytes
# Parameters: BacTiter-Glo ATP luminescence viability of purified stage V gametocytes in 384-well plates, per cent inhibition versus DMSO
# Details: 48 h, 5 µM; inhibitor
row,Structure (SMILES),% Inhibition [%]
1,CCn1ccc2c(N3CCCC3=O)cc(C(=O)N[C@@H](Cc3ccccc3)[C@H](O)CNC(C)(C)CCCC(C)C)cc21 [TCMDC-135313],55.34
2,Oc1cc(Nc2ccnc3cc(-c4cccc(CN5CCOCC5)c4)ccc23)c(F)cc1Cl [TCMDC-138434],12.33
3,COc1cc(C(=O)N2CCOC(CCN3CCC4c5ccccc5CC43)(c3ccc(Cl)c(Cl)c3)C2)cc(OC)c1OC (stereo not drawn) [TCMDC-135567],-73.24
4,CC(=O)N(Cc1cccc(-c2cccc(CNCCc3ccccc3)c2)c1)C1CCN(Cc2ccccc2)CC1 [TCMDC-140527],98.23
5,COc1c(C2CCN(CCCCNC(=O)c3oc(-c4ccc(Cl)cc4)cc3CO)CC2)ccc2c1CCCC2 [TCMDC-134829],-10.73
6,CCOc1ccc(NC(C)=O)c(O)c1 [TCMDC-125851],13.93
7,Cc1cc(C(=O)Nc2ccc3c(ccn3C3CCCN(Cc4ccc(C(F)(F)F)cc4F)CC3)c2)no1 (stereo not drawn) [TCMDC-135088],41.42
8,Cc1cc(=O)c2cc(Oc3cccc(OC(F)(F)F)c3)ccc2[nH]1 [TCMDC-132124],-25.2
9,O=C(NC1CCCCCC1)[C@@H]1CCCN1C(=O)c1ccc(O)c(-c2ccc(Cl)c(Cl)c2)c1 [TCMDC-140843],28.6
10,COc1ccccc1-c1nc2c(ccc3nc(N)nc(N)c32)[nH]1 [TCMDC-137976],123.3
11,OC(COCc1ccc(-c2ccccc2)cc1)CN1CCCCC1 (centres unmarked) [TCMDC-132069],-30.91
12,CC(=O)Oc1cc(C(=O)Nc2ccc(Cl)cc2)cc2ccccc12 [TCMDC-123708],7.424
13,COc1cc(CC(C)NCC(O)c2cccc(C(F)(F)F)c2)ccc1OCc1ccccc1 (centres unmarked) [TCMDC-131479],14.56
14,COc1ccc(CN2CCN(CC(=O)Nc3cc(Cl)ccc3-n3cncn3)CC2)cc1F [TCMDC-125242],66.84
15,O=C(/C=C/c1ccc(I)cc1)NCCCCCN1CCC(c2c[nH]c3ccccc23)CC1 [TCMDC-139198],49.23
16,COc1cc(CCCOc2c(N)nc(N)nc2N)cc(OC)c1OC [TCMDC-131361],8.778
17,Cc1nc(-c2cccc(NC(C)C(=O)Nc3cc(C(F)(F)F)ccc3N3CCOCC3)c2)cs1 (stereo not drawn) [TCMDC-125304],-35
18,COc1ccc2c(Nc3ccc(N4CCN(C)CC4)cc3)cc(C)nc2c1 [TCMDC-123914],63.09
19,CCC(C)c1ccc(NC(=O)Nc2ccc(Cn3ncc(N4CCCNCC4)c(Cl)c3=O)cc2)cc1 (stereo not drawn) [TCMDC-133313],-21.93
20,CCOC(=O)c1cc(Cl)cc(Cl)c1OCCCON1C(N)=NC(N)=NC1(C)C [TCMDC-131703],21.46
21,FC(F)(F)c1ccc2c(NCCc3ccccc3)ccnc2c1 [TCMDC-138552],-21.17

row,Structure (SMILES),% Inhibition [%]
1,Cc1cc2c3c(N)nc(N)nc3ccc2n1C [TCMDC-137957],115.7
2,c1ccc2[nH]c(-c3ccc(-c4ccc(CN5CCC(N6CCCCC6)CC5)cc4)s3)nc2c1 [TCMDC-136787],26.44
3,O=[N+]([O-])c1cccc(CNCC2CCN(Cc3ccc(Cl)c(Cl)c3)CC2)c1 [TCMDC-141206],3.652
4,O=C(NCCc1ccccc1F)c1cc(Br)cc(N2CCN(c3ccncc3)CC2)c1 [TCMDC-135147],-5.133
5,COCCCNc1sc(S(=O)(=O)c2ccccc2)nc1S(=O)(=O)c1ccc(C)cc1 [TCMDC-125275],-13.04
6,CC(C)CCNCc1ccc(OCc2cccc(C(=O)Nc3ccccc3)c2)c(I)c1 [TCMDC-137174],28.8
7,c1ccc(CNCc2ccc(-c3cccc(-c4nc5ccccc5[nH]4)c3)cc2)cc1 [TCMDC-132545],18.29
8,Cc1nc(-c2ccc(C(F)(F)F)cn2)sc1C(=O)N1CCc2cc3nccc(N4CCN5CCC[C@H]5C4)c3cc21 [TCMDC-140330],-2.363
9,CC(CN1CCN(C)CC1)C(=O)Nc1ccc(-c2ccc(-c3nc4ccccc4[nH]3)s2)cc1 (stereo not drawn) [TCMDC-137140],86.65
10,CCN(CCCN1CCCCC1)c1cc(C)nc(Nc2cccc(C(F)(F)F)c2C)n1 [TCMDC-132452],62.42
11,CCOCc1cnc(C)nc1NCC(=O)c1c(C)[nH]c2cc(C)ccc12 [TCMDC-124067],-5.397
12,CC(C)CCN1CCC(Oc2ccc(NC(=O)c3cccs3)cc2Cl)C1 (stereo not drawn) [TCMDC-133979],54.06
13,CCCOc1ccc2ccccc2c1CNCCCCCCNCc1c(OCCC)ccc2ccccc12 [TCMDC-137966],143.6
14,CCc1ccc(O)c(-c2cc(C(=O)Nc3cccnc3)[nH]n2)c1 [TCMDC-125321],-26.21
15,COc1cc(NC(=O)/C=C/c2ccc(-c3ccccc3)cc2)ccc1OCCN(C(C)C)C(C)C [TCMDC-139961],-1.594
16,Nc1nccc2ccc(-c3cccc(OCc4ccccc4)c3)cc12 [TCMDC-133430],24.46
17,Cc1cnc(NC(=O)c2cn(-c3ccccc3)nc2-c2cccs2)s1 [TCMDC-124433],10.72
18,CC(C)Cn1cc2c(ccc3nc(N)nc(N)c32)n1 [TCMDC-137969],-46.77
19,Cc1cc(N[C@@H](Cc2ccccc2)C(=O)Nc2ccccc2)nc(NCCN2CCCC2)n1 [TCMDC-134925],33.54
20,Cc1c(F)cc(C(=O)NC2CC2)cc1-c1ccc2c(cnn2S(=O)(=O)c2ccc(F)c(F)c2)c1 [TCMDC-135239],15.38
